Source: PubChem BioAssay AID1851 (National Center for Advancing Translational Sciences (NCATS), 2009)
In all, about 16,000 compounds went through this assay and about 4,000 (25%) were called active. Inconclusive results (about 26%) are left out. Calls come from the whole dose curve; as a rule, active = well fitted curve in the direction sought with a large enough effect; inconclusive = small, poorly fitted or top-dose-only effect, or effect the other way; inactive = no such curve, though single readings can be large or run the other way. Not all results are given here. Peptide text beside a SMILES is read from it.

Biological target: Cytochrome P450 2C9 (Homo sapiens) (UniProt P11712)
Sequence (P11712 whole entry, looked up): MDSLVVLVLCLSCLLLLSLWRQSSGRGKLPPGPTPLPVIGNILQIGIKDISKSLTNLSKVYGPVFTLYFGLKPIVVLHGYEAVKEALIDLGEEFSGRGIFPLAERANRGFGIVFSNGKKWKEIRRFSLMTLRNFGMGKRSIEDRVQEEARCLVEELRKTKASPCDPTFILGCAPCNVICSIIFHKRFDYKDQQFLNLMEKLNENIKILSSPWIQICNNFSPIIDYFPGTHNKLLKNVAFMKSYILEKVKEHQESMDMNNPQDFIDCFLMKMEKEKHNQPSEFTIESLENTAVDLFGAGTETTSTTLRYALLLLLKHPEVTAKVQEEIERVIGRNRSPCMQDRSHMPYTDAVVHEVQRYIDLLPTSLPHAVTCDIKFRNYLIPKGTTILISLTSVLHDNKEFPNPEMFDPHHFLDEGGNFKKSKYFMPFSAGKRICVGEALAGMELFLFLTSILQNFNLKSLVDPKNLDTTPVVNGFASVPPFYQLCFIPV
Experiment: Cytochrome panel assay with activity outcomes
Settings: recombinant CYP, pro-luciferin dealkylation, luminescence, p450-cyp2c9; series mostly up to 57.1 µM; activity, negative = inhibition: at the top concentration
% is set by controls: 0 for no effect and ±100 for the full control effect.

Row | SMILES | activity, negative = inhibition | AC50
1 | COc1cccc(CSCC(=O)O)c1 | -12.1% [at 11.4 µM] (inactive) | 
2 | O=c1nc(N2CCCCCC2)nc(N2CCCCCC2)[nH]1 | -2.89% (inactive) | 
3 | O=c1c(-c2ccc(Cl)cc2)nc2cnc(N3CCOCC3)nc2n1CCc1ccccc1 | 9.02% (inactive) | 
4 | CN(C)Cc1ccccc1-c1nccc(N(C)Cc2ccco2)n1 | -2.53% [at 2.29 µM] (inactive) | 
5 | CCOC(=S)SCC(=O)O | 4.25% [at 11.4 µM] (inactive) | 
6 | Cc1c(/C=N/NC(=O)c2ccc3c(c2)OCO3)cnn1C | -16.9% (inactive) | 
7 | CS(=O)(=O)N1CCC2(CCN(c3ccncc3)CC2)CC1 | -22.8% (inactive) | 
8 | COc1ccc(N2CCN(C(CNC(=O)C3CCCCC3)c3cccnc3)CC2)cc1 (configuration not stated) | -14.1% (inactive) | 
9 | O=C(O)/C=C\C(=O)NCc1ccccc1 | 3.41% (inactive) | 
10 | O=C(CSc1ccc(C(F)(F)F)cc1[N+](=O)[O-])Nc1ccccc1 | 13.6% (inactive) | 
11 | COC(=O)c1sccc1NC(=O)c1cc(-c2cc(C)ccc2C)nc2ccccc12 | -53% (inactive) | 
12 | CC1CCCC(C)N1C(=O)c1ccccc1Nc1ccc(SC(F)F)cc1 (configuration not stated) |  | 7.08 µM (active)
13 | O=C(Cn1c(C(F)(F)F)nc2ccccc21)c1ccc(F)cc1 |  | 3.55 µM (active)
14 | Cc1nc(SCC(=O)c2ccc(Cl)s2)c2oc3ccccc3c2n1 |  | 0.447 µM (active)
15 | O=C(O)[C@H](Cc1ccc(O)c([N+](=O)[O-])c1)N1C(=O)c2ccccc2C1=O | 0.788% [at 11.4 µM] (inactive) | 
16 | Cc1noc(C)c1C(=O)N1CCC[C@@]2(CCN(C(=O)Nc3cccc(F)c3)C2)C1 | -5.02% (inactive) | 
17 | COc1cccc(Cn2c(=O)c(-c3ccccc3)nc3cnc(N4CCNCC4)nc32)c1 |  | 12.6 µM (active)
18 | Cc1noc(C)c1C(=O)N1CCC2(CCCN(C(c3ccccc3)c3ccccc3)C2)CC1 | -21.2% (inactive) | 
19 | OC[C@@H]1O[C@H](n2cnc3c(/C=C(\O)c4ccccc4)ncnc32)[C@H](O)[C@@H]1O | 0.392% [at 11.4 µM] (inactive) | 

Row | SMILES | activity, negative = inhibition | AC50
20 | Nc1nc2c(C(=O)NCc3cccs3)nnn2c2cccc(Cl)c12 | 12.5% [at 11.4 µM] (inactive) | 
21 | C[C@@H]1CN2[C@H](c3ccc(Br)cc3)[C@H](C)CC[C@H]2C(=O)O1 | -3.17% [at 11.4 µM] (inactive) | 
22 | Cc1cc(=O)oc(C)c1C(=O)NCc1ccccc1 | -11.3% (inactive) | 
23 | NS(=O)(=O)c1ccc(N=Nc2c(O)c(C(=O)O)cc3ccccc23)cc1 | -28.9% [at 11.4 µM] (inactive) | 
24 | O=C(c1csnn1)N1CCC2(CC1)CN(c1ccncc1)C2 |  | 2.51 µM (active)
25 | CN(C)c1ncc2nc(-c3ccccc3)c(=O)n(CCc3ccccc3)c2n1 |  | 0.631 µM (active)
26 | CCOC(=O)CSc1n[nH]c(-c2cccnc2)n1 | 0.887% (inactive) | 
27 | CCOC(=O)c1ccc(NC(=O)C2(c3ccc(OC)cc3)CCOCC2)cc1 |  | 5.62 µM (active)
28 | C/C(=C\c1ccco1)C1C(C#N)=C(N)Oc2n[nH]c(-c3ccccc3)c21 (configuration not stated) |  | 0.0891 µM (active)
29 | CC(=O)OCC1=C(C(=O)O)N2C(=O)[C@@H](NC(=O)Cc3cccs3)[C@@H]2SC1 |  | inactive
30 | NC(=O)CC(c1ccccc1)c1ccco1 (configuration not stated) | -10% (inactive) | 
31 | CN(C)C(=O)CCc1nc(-c2ccc(C(C)(C)C)cc2)no1 | -13.8% (inactive) | 
32 | O=C(NNC(=O)C1CCCCC1)c1cnccn1 | -34.4% (inactive) | 
33 | CC(=O)N[C@@H](CC(=O)O)C(=O)N[C@@H](CCC(=O)O)C(=O)O (Ac-Asp-Glu-OH) |  | inactive
34 | N#Cc1cccc(-c2nc(Nc3ccccc3)c3ccccc3n2)c1 | -3.27% [at 2.29 µM] (inactive) | 
35 | CC(=O)ON(C(C)=O)S(=O)(=O)c1ccc(Cl)cc1 | -9.68% (inactive) | 
36 | CN1CCc2[nH]nc(-c3n[nH]c4c3CN(C)CC4)c2C1 | 3.89% [at 11.4 µM] (inactive) | 
37 | O=C(c1cccc(F)c1)N1CCC2(CCCN(Cc3nccs3)C2)CC1 | -3.9% (inactive) | 
38 | Cn1c(=O)c2c3c(sc2n2cnnc12)CCC3 | -24.7% (inactive) | 

Row | SMILES | activity, negative = inhibition | AC50
39 | CCc1c2c(nc3cccc(OC)c13)OC(CC)C2 (configuration not stated) | 0.447% (inactive) | 
40 | COc1ccc(Cc2n[nH]c(=O)c3ccccc23)cc1OC |  | 25.1 µM (active)
41 | O=C1NC(=O)C(c2ccccc2[N+](=O)[O-])=C1Nc1ccc(O)c(Cl)c1 | -11.5% (inactive) | 
42 | CC(Sc1nnc(Cc2cccs2)n1C1CCCCC1)C(N)=O (configuration not stated) | -26.6% (inactive) | 
43 | COc1ccc(CNC(=O)/C=C/c2ccc(OCCCF)cc2)cc1 | -25.4% (inactive) | 
44 | CCN(C1CCCCC1)S(=O)(=O)c1ccc(S(=O)(=O)NCc2ccncc2)cc1 |  | 0.0398 µM (active)
45 | Fc1ccc(Nc2ncncc2-c2ccoc2)cc1 | -24.6% [at 2.29 µM] (inactive) | 
46 | CCOc1ccc(-n2ccnc2SCC(=O)Nc2nnc(CC)s2)cc1 |  | 12.6 µM (active)
47 | Cc1c2cnccc2c(C)c2c1c1ccccc1n2CCOC(=O)c1ccccc1 |  | 3.16 µM (active)
48 | COC(=O)[C@H]1C[C@@H]1[C@H](NC(=O)OCc1ccccc1)c1ccccc1 |  | 15.8 µM (active)
49 | Cc1nn(Cc2ccc(Cl)cc2)c(C)c1NC(=O)Cn1nc([N+](=O)[O-])c(Cl)c1C | -19.6% (inactive) | 
50 | Cn1c(CCN2CCCCC2)nc2cc([N+](=O)[O-])ccc21 | -0.958% (inactive) | 
51 | c1nc(NCCN2CCOCC2)c2cc(-c3ccc4c(c3)OCO4)ccc2n1 | 6.81% [at 2.29 µM] (inactive) | 
52 | O=C(NNS(=O)(=O)c1ccccc1)c1cccnc1 | 2.91% [at 11.4 µM] (inactive) | 
53 | CCOC(=O)c1cnn(-c2nc(-c3ccc(F)cc3)cs2)c1C(F)(F)F |  | 12.6 µM (active)
54 | CCCn1c(-c2ccccc2)nc2c(=O)n(C)c(=O)[nH]c21 |  | 12.6 µM (active)
55 | O=C(c1cccc(F)c1)N1CCC2(CC1)CN(c1ccncc1)C2 |  | 5.01 µM (active)
56 | COc1ccc(NC(C)=O)cc1NC(=O)CN1CCN(C2c3ccccc3-c3ccccc32)CC1 |  | 10 µM (active)
57 | CN(CCc1ccc(Cl)c(Cl)c1)C[C@@H](O)COc1ccc(NS(C)(=O)=O)cc1 |  | 2.51 µM (active)
